# Measured values taken from PubChem BioAssay (EPA / NIEHS).
# Values joined by “and” are separate entries in the source; they are usually repeats but may differ in a detail not shown here. Equal entries are not always repeated. Results filed as inconclusive are left out. Where a structure was tested more than once in an assay, its records may differ in their call. Active and inactive are the calls of the source. How the source made its calls: active means hit-call score of the fitted dose curve at least 0.9, where 1 is the maximum; inconclusive means response in the unintended direction; inactive means score below 0.9.
# Legend:
# [1] = target: rat Monoamine Oxidase, MAO-B, Central (MAOBC), Maob (gene 25750) (UniProt P19643); assay: NVS_ENZ_rMAOBC: NovaScreen (NVS) Enzymatic Assay for rat Monoamine Oxidase, MAO-B, Central (MAOBC) (AID 2283238)
# Method in brief: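 Compounds were first tested in duplicate at 25 uM against MAO-B from rat brain tissue; those passing the inhibition threshold were retested in concentration series up to 50 uM. Radiodetection by scintillation counting at 1.17 h, analysed against DMSO baseline.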
# [2] = target: Adenosine receptor A1 (Bos taurus) (UniProt P28190); assay: NVS_GPCR_bAdoR_NonSelective: NovaScreen (NVS) G Protein-Coupled Receptor Assay for bovine Adenosine Receptor (AdoR), Non-selective Binding (AID 2283244)
# Method in brief: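 Bovine striatal membranes, radioligand displacement binding, 1 h after dosing, filter-based scintillation counting. Screened in duplicate at 25 uM, then concentration-response up to 50 uM; loss of specific binding relative to DMSO.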
# [3] = target: guinea pig Opioid, Kappa 1 Receptor (OpiateK), OPRK1 (gene 100135587) (UniProt P41144); assay: NVS_GPCR_gOpiateK: NovaScreen (NVS) G Protein-Coupled Receptor Assay for guinea pig Opioid, Kappa 1 Receptor (OpiateK) (AID 2283252);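 further: radioligand displacement from kappa opioid receptor in guinea pig cerebellar membranes; active means reduced radioligand binding relative to DMSO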
# Method in brief: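 Signal is scintillation counts of filter-trapped radioligand bound to guinea pig cerebellar membrane receptor, measured 2 hours post-dosing. Activity is loss of binding versus DMSO, first at 25 uM in duplicate, then as concentration series for actives.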
# [4] = target: human Adenosine A1 Receptor (AdoRA1), ADORA1 (gene 134) (UniProt P30542); assay: NVS_GPCR_hAdoRA1: NovaScreen (NVS) G Protein-Coupled Receptor Assay for human Adenosine A1 Receptor (AdoRA1) (AID 2283254)
# Method in brief: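 Each chemical is first tested twice at 25 uM, actives later in dilution series, against a radioligand bound to human cortex membranes; after 1 h, filter-retained counts are compared with DMSO controls, lower signal indicating displacement.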
# [5] = target: human Adenosine A2a Receptor (AdoRA2a), ADORA2A (gene 135) (UniProt P29274); assay: NVS_GPCR_hAdoRA2a: NovaScreen (NVS) G Protein-Coupled Receptor Assay for human Adenosine A2a Receptor (AdoRA2a) (AID 2283256)
# Method in brief: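 Radioligand displacement on HEK293-derived membrane protein, cell-free; filter-based scintillation counting 1.5 hours after dosing, loss of signal vs DMSO. Single-point duplicate screen at 25 uM, actives retested in concentration series.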
# [6] = tested on: rat Monoamine Oxidase, MAO-A, Peripheral (MAOAP), gene 29253; assay: NVS_ENZ_rMAOAP: NovaScreen (NVS) Enzymatic Assay for rat Monoamine Oxidase, MAO-A, Peripheral (MAOAP) (AID 2283237)
# Method in brief: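 Rat liver mitochondrial membranes served as the MAO-A source, with enzyme activity measured by radiometric scintillation counting 1.17 hours after dosing. Loss of signal was fitted against DMSO; primary screen used 25 uM in duplicate, follow-up used concentration series.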
# [7] = target: rat Constitutive Nitric Oxide Synthase (CNOS), Nos1 (gene 24598) (UniProt P29476); assay: NVS_ENZ_rCNOS: NovaScreen (NVS) Enzymatic Assay for rat Constitutive Nitric Oxide Synthase (CNOS) (AID 2283236)
# Method in brief: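 Enzyme activity in rat brain membrane preparation, read 1 h after dosing by filter-based radiometric scintillation counting. Primary screen in duplicate at 25 uM; actives (e.g., ≥30% inhibition) then run in concentration-response up to 50 uM.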
# [8] = target: human Serotonin, 5-Hydroxytryptamine Receptor 5A (5HT5A), HTR5A (gene 3361) (UniProt P47898); assay: NVS_GPCR_h5HT5A: NovaScreen (NVS) G Protein-Coupled Receptor Assay for human Serotonin, 5-Hydroxytryptamine Receptor 5A (5HT5A) (AID 2283251)
# Method in brief: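 Cell-free radioligand displacement binding on HEK293-derived membrane protein, 1 h incubation, filter-based scintillation counting. Primary screen in duplicate at 25 uM, actives followed in concentration series; loss of signal fitted versus DMSO.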
# [9] = tested on: bovine Histamine 1 Receptor (H1), gene 281231; assay: NVS_GPCR_bH1: NovaScreen (NVS) G Protein-Coupled Receptor Assay for bovine Histamine 1 Receptor (H1) (AID 2283246)
# Method in brief: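 Radioligand displacement on bovine cerebellar membranes, 1 h after dosing, filter-based scintillation read-out; loss of signal vs DMSO. Duplicate single-concentration screen at 25 uM, then concentration-response up to 50 uM for hits.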
# [10] = target: sheep Cyclooxygenase-1 (Cox1), PTGS1 (gene 443551) (UniProt P05979); assay: NVS_ENZ_oCOX1: NovaScreen (NVS) Enzymatic Assay for sheep Cyclooxygenase-1 (Cox1) (AID 2283239);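 further: actives reduce cyclooxygenase activity so potencies are for inhibitors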
# Method in brief: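 Colorimetric enzyme readout using sheep seminal-vesicle cyclooxygenase-1, measured 0.66 h post-dosing. Single-concentration duplicates at 25 uM first, then concentration series for actives, with DMSO as baseline and plate controls.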
# [11] = target: rat Monoamine Oxidase, MAO-B, Peripheral (MAOBP), Maob (gene 25750) (UniProt P19643); assay: NVS_ENZ_rMAOBP: NovaScreen (NVS) Enzymatic Assay for rat Monoamine Oxidase, MAO-B, Peripheral (MAOBP) (AID 2283242)
# [12] = target: human Serotonin, 5-Hydroxytryptamine Receptor 7 (5HT7), HTR7 (gene 3363) (UniProt P34969); assay: NVS_GPCR_h5HT7: NovaScreen (NVS) G Protein-Coupled Receptor Assay for human Serotonin, 5-Hydroxytryptamine Receptor 7 (5HT7) (AID 2283255);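 further: hits reduce specific radioligand binding relative to DMSO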
# Method in brief: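 Radioligand displacement on membranes from CHO cells expressing human 5HT7, 1 h incubation, filter-based scintillation counting. Primary screen used a single 25 uM concentration in duplicate; actives were followed up in concentration series.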
# [13] = tested on: bovine Angiotensin II Receptor Type 2 (AT2), gene 407157; assay: NVS_GPCR_bAT2: NovaScreen (NVS) G Protein-Coupled Receptor Assay for bovine Angiotensin II Receptor Type 2 (AT2) (AID 2283240)
# Method in brief: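 Radioligand displacement on bovine cerebellar membranes, 1 hour incubation, filter-based scintillation counting; loss of signal vs DMSO. Duplicate single-point screen at 25 uM, then concentration-response to 50 uM maximum.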
# [14] = tested on: guinea pig Leukotriene B4 Receptor (LTB4), gene 100379538; assay: NVS_GPCR_gLTB4: NovaScreen (NVS) G Protein-Coupled Receptor Assay for guinea pig Leukotriene B4 Receptor (LTB4) (AID 2283247)
# Method in brief: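 Radioligand displacement on guinea pig spleen membranes, filter-based scintillation counting 2 h after dosing. Primary duplicate single point at 25 uM; hits over threshold (e.g. 30% inhibition) run in concentration-response up to 50 uM, DMSO baseline.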
# [15] = target: guinea pig Leukotriene D4 Receptor (LTD4), CYSLTR1 (gene 100135514) (UniProt Q2NNR5); assay: NVS_GPCR_gLTD4: NovaScreen (NVS) G Protein-Coupled Receptor Assay for guinea pig Leukotriene D4 Receptor (LTD4) (AID 2283248)
# Method in brief: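 Radioligand displacement on guinea pig lung membranes, 1 h incubation, filtration and scintillation counting; DMSO as negative control. Duplicate 25 uM primary screen, then singleton concentration-response up to 50 uM.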
# [16] = target: human Serotonin, 5-Hydroxytryptamine Receptor 2A (5HT2A), HTR2A (gene 3356) (UniProt P28223); assay: NVS_GPCR_h5HT2A: NovaScreen (NVS) G Protein-Coupled Receptor Assay for human Serotonin, 5-Hydroxytryptamine Receptor 2A (5HT2A) (AID 2283249)
# Method in brief: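 Human cortex membranes, cell-free radioligand binding; filter-based scintillation read 1.5 h after dosing. Duplicate screen at 25 uM first; displacement of specific binding (loss of signal) versus DMSO.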
# [17] = target: human Serotonin, 5-Hydroxytryptamine Receptor 6 (5HT6), HTR6 (gene 3362) (UniProt P50406); assay: NVS_GPCR_h5HT6: NovaScreen (NVS) G Protein-Coupled Receptor Assay for human Serotonin, 5-Hydroxytryptamine Receptor 6 (5HT6) (AID 2283253)
# Method in brief: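 Radioligand binding to 5HT6 in HEK293-derived membranes, cell-free, 1 h after dosing; bound ligand measured by filter-based scintillation counting. Primary screen in duplicate at 25 uM; actives retested in concentration series.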
# Chain of Adenosine receptor A1 (Bos taurus) (P28190 whole entry, looked up): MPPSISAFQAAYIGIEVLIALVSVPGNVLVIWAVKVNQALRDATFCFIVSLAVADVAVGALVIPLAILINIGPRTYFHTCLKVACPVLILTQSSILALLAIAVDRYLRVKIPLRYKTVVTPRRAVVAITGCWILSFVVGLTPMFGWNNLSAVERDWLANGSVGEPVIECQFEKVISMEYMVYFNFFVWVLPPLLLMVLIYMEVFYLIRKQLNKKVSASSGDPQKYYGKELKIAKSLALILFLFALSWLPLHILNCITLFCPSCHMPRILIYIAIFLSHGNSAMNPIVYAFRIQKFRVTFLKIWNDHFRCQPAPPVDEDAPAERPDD
# Chain of human Serotonin, 5-Hydroxytryptamine Receptor 5A (5HT5A), HTR5A (gene 3361) (P47898 whole entry, looked up): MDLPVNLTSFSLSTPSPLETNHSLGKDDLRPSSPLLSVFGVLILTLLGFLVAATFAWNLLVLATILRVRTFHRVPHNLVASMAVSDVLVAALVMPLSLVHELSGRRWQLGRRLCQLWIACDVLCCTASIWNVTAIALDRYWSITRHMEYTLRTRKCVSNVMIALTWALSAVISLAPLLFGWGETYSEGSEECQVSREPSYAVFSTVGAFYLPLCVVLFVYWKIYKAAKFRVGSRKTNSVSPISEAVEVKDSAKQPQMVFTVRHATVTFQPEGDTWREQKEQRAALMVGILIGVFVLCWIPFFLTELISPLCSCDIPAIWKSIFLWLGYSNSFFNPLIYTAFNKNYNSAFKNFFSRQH
# Chain of human Adenosine A2a Receptor (AdoRA2a), ADORA2A (gene 135) (P29274 whole entry, looked up): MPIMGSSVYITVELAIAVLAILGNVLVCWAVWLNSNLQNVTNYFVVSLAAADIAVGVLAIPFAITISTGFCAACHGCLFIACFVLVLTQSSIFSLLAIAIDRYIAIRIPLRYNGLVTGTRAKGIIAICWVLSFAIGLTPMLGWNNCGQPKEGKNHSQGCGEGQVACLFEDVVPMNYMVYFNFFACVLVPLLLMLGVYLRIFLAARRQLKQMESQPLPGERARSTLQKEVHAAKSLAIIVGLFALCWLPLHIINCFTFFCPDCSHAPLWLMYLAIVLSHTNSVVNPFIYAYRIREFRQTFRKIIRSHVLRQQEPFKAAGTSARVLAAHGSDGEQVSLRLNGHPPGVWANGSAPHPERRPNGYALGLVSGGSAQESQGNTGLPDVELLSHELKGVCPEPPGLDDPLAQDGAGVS
# Chain of sheep Cyclooxygenase-1 (Cox1), PTGS1 (gene 443551) (P05979 whole entry, looked up): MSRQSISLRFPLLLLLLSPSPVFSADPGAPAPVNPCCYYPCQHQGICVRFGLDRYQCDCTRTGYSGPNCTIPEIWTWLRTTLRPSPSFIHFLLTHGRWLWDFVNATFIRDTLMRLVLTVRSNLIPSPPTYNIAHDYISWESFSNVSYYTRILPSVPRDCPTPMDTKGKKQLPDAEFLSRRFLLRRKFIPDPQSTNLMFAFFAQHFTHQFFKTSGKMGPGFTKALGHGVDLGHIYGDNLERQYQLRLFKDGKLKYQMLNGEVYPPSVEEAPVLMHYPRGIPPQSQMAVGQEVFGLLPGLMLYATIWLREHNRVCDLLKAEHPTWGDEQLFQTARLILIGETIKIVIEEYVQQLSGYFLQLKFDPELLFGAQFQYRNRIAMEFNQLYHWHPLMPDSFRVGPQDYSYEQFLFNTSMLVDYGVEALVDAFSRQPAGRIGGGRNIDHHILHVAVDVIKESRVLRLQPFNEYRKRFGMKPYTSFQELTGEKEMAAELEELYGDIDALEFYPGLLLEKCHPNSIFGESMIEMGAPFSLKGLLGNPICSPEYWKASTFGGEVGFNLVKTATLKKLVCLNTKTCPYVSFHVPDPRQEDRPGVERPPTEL
# Chain of guinea pig Opioid, Kappa 1 Receptor (OpiateK), OPRK1 (gene 100135587) (P41144 whole entry, looked up): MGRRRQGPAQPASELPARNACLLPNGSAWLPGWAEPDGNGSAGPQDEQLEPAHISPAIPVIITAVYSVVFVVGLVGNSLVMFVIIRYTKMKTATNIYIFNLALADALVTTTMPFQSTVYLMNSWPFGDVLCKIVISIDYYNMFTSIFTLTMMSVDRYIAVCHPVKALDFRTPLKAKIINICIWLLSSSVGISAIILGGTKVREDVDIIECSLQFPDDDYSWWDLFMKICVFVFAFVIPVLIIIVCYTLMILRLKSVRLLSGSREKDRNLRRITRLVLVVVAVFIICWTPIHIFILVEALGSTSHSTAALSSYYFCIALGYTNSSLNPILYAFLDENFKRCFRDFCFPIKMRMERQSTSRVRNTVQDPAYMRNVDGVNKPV
# Chain of rat Constitutive Nitric Oxide Synthase (CNOS), Nos1 (gene 24598) (P29476 whole entry, looked up): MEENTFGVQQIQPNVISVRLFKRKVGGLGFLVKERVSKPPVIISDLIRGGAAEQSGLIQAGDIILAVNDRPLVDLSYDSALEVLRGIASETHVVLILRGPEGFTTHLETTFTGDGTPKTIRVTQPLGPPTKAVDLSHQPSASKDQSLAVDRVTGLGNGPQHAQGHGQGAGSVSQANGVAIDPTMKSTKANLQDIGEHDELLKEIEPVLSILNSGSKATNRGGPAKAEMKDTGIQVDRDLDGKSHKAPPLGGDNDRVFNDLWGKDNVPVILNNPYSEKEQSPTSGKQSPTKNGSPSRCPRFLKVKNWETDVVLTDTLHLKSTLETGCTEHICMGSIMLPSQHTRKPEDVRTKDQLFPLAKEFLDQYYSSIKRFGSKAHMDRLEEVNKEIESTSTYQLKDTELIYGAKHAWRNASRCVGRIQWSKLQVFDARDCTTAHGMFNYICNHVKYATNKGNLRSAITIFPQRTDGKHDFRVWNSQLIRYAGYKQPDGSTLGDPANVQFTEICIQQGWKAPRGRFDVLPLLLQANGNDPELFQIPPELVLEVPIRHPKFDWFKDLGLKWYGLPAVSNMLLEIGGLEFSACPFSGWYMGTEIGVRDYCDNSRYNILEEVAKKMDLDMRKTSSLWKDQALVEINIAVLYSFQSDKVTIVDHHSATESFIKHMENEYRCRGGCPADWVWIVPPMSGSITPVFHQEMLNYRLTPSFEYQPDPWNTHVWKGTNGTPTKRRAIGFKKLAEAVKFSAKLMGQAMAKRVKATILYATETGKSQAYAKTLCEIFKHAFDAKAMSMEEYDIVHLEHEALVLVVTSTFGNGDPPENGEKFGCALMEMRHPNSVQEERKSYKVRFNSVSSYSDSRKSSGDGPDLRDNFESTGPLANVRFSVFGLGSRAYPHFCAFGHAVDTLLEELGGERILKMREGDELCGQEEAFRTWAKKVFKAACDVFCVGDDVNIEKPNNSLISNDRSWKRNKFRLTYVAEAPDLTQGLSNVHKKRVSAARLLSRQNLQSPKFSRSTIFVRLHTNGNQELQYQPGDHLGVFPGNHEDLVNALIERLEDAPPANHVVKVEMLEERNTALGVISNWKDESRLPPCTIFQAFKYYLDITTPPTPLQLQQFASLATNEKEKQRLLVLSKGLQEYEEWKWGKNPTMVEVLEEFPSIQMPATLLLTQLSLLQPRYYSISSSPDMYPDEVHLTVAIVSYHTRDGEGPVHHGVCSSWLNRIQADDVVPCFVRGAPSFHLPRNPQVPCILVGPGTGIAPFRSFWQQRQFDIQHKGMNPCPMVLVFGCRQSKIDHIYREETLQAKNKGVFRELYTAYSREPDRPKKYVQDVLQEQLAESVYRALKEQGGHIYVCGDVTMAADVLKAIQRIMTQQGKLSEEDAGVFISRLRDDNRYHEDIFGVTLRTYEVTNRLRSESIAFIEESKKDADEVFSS
# Chain of rat Monoamine Oxidase, MAO-B, Central (MAOBC), Maob (gene 25750) (P19643 whole entry, looked up): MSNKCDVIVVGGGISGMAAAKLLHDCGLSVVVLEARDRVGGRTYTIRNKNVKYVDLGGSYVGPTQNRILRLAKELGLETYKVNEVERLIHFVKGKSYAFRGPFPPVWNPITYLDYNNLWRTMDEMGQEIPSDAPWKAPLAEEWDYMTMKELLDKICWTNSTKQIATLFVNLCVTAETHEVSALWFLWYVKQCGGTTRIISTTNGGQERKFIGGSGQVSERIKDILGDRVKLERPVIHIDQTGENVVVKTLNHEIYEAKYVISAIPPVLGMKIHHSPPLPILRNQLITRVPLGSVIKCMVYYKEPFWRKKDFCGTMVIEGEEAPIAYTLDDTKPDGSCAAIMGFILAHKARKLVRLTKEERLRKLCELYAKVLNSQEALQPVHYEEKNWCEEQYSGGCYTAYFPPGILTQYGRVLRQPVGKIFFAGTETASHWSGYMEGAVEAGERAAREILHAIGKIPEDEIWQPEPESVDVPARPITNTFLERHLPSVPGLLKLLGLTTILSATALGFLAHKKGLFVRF
# Chain of rat Monoamine Oxidase, MAO-B, Peripheral (MAOBP), Maob (gene 25750) (P19643 whole entry, looked up): as above
# Chain of human Adenosine A1 Receptor (AdoRA1), ADORA1 (gene 134) (P30542 whole entry, looked up): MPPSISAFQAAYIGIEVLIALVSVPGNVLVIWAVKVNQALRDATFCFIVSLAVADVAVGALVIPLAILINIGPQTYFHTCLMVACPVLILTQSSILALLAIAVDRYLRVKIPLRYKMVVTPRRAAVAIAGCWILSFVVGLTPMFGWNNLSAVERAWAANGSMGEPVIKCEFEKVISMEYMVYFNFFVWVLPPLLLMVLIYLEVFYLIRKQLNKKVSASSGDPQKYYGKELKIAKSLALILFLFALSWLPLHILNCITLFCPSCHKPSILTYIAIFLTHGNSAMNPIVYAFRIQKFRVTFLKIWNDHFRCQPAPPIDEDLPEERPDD
smiles,measurement,setting,value
CCOC(=O)CC(SP(=S)(OC)OC)C(=O)OCC (centres undefined),outcome,[1],inactive
same,AC50,[2],9.48 µM (active)
same,AC50,[3],15.2 µM (active)
same,AC50,[4],4.74 µM (active)
same,AC50,[5],5.74 µM (active)
CC1=C(C(=O)Nc2ccccc2)SCCO1,outcome,[6],inactive
CCCC1COC(Cn2cncn2)(c2ccc(Cl)cc2Cl)O1 (centres undefined),AC50,[3],16.6 µM (active)
CS/C(C)=N/OC(=O)N(C)SN(C)C(=O)O/N=C(\C)SC,AC50,[3],25 µM (active)
CCOP(=S)(OCC)SCn1c(=O)oc2cc(Cl)ccc21,outcome,[7],inactive
CCCN(CCC)c1c([N+](=O)[O-])cc(S(N)(=O)=O)cc1[N+](=O)[O-],outcome,[7],inactive
same,outcome,[8],inactive
same,AC50,[4],6.48 µM (active)
same,outcome,[5],inactive
CCNc1nc(Cl)nc(NC(C)C)n1,AC50,[2],8.64 µM (active)
same,outcome,[9],inactive
same,outcome,[8],inactive
same,AC50,[4],5.9 µM (active)
same,AC50,[5],4.96 µM (active) and 6.26 µM (active)
same,outcome,[5],inactive
C=CCC1=C(C)[C@@H](OC(=O)[C@@H]2[C@@H](C=C(C)C)C2(C)C)CC1=O,outcome,[10],inactive
COc1nc(NC(C)C)nc(NC(C)C)n1,AC50,[1],1.29 µM (active)
same,AC50,[2],25 µM (active)
same,AC50,[4],8.99 µM (active)
same,AC50,[5],9.33 µM (active)
CON(C)C(=O)Nc1ccc(Cl)c(Cl)c1,AC50,[1],16.1 µM (active) [middle of 4 runs]
same,outcome,[10],inactive
same,AC50,[8],7.75 µM (active)
CCCCC(CC)COC(=O)c1ccccc1C(=O)OCC(CC)CCCC (centres undefined),outcome,[7],inactive
same,outcome,[4],inactive
COc1ccc(C(c2ccc(OC)cc2)C(Cl)(Cl)Cl)cc1,AC50,[1],25 µM (active)
same,outcome,[8],inactive
same,AC50,[4],6.77 µM (active)
COC(=O)C=C(C)OP(=O)(OC)OC,outcome,[11],inactive
CNC(=S)S,outcome,[11],inactive
same,outcome,[9],inactive
O=C(Nc1ccccc1)Nc1ccnc(Cl)c1,outcome,[1],inactive
same,AC50,[8],7.13 µM (active)
same,AC50,[12],14.1 µM (active)
Cc1ccc(-c2c(Cl)nc(C#N)n2S(=O)(=O)N(C)C)cc1,AC50,[6],3.36 µM (active)
same,outcome,[13],inactive
same,AC50,[14],1.93 µM (active)
same,outcome,[15],inactive
Fc1ccc(Oc2ccnc3cc(Cl)cc(Cl)c23)cc1,outcome,[16],inactive
same,outcome,[8],inactive
CCCCNC(=O)n1c(NC(=O)OC)nc2ccccc21,outcome,[14],inactive
same,outcome,[4],inactive
COC(=O)N(OC)c1ccccc1COc1ccn(-c2ccc(Cl)cc2)n1,AC50,[4],5.54 µM (active)
same,AC50,[12],0.944 µM (active)
CN(C)C(=S)SSC(=S)N(C)C,outcome,[6],inactive
same,outcome,[10],inactive
same,outcome,[11],inactive
same,outcome,[3],inactive
same,AC50,[17],5.18 µM (active)
same,AC50,[12],6.92 µM (active)
